Our source for the composite z-score values is PubChem BioAssay.

Sequence of Albumin (Bos taurus) (P02769 whole entry, looked up): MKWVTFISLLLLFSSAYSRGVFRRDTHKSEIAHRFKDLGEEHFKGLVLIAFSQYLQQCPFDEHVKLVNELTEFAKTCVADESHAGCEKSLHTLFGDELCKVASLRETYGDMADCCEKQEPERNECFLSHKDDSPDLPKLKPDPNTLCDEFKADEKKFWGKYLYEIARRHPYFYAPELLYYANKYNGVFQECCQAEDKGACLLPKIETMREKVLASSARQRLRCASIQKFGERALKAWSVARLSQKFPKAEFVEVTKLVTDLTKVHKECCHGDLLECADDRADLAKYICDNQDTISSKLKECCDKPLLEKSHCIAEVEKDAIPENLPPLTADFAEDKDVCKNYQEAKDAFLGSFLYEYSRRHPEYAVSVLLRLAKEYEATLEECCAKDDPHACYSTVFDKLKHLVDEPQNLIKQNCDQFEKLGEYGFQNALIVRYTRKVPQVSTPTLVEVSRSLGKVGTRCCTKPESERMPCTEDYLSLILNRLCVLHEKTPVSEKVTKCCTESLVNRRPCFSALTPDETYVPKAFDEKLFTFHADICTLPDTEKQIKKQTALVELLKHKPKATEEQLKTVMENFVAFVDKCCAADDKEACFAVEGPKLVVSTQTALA

The assay concerns the target Albumin (Bos taurus) (UniProt P02769). Kind of assay: compounds binding labelled BSA control protein – biochemical, small-molecule microarray, Alexa647 label, 635/667 nm fluorescence, artefact control for SMM control protein annotation, profiling panel (AID 1118).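 Note: score merges 667 nm emission intensity and signal-to-noise per printed compound spot.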 The conditions noted are these: BSA-A647 binding, fluorescence 635 nm, higher = more signal.
In turn, `COc1ccc([C@H]2OC[C@@H]3C[C@@H](Cc4ccccc4)C(=O)N32)cc1` yielded a composite z-score of -0.127.
The result for `COCCCNC(=O)[C@@H]1c2ccccc2C(=O)N(Cc2ccccc2Cl)[C@H]1c1ccc(CO)cc1` reads -0.432; that for `O=C1C2C=CC(C(O)c3cccc4ccccc34)N(Nc3ccccc3F)C2C(=O)N1c1ccccc1` (stereo not given), 0.799; that for `COC(=O)[C@@]1(CCS(=O)(=O)c2ccccc2)N=C(c2ccc(OCCCO)cc2)O[C@H]1c1ccccc1CN=[N+]=[N-]`, -0.307.
The result for `C=C[C@H](OC)[C@@H](OC(=O)Nc1ccc(OC)cc1)c1ccc(O)c(F)c1` reads -1.15; that for `C=CCC(OC(C)=O)[C@@H]1[C@@H](N(Cc2ccc(-c3ccccc3)cc2)C(=O)c2cccc3ccccc23)c2cc(OCCCO)ccc2N1C(=O)c1ccc(-c2ccccc2)cc1` (stereo not given in full), -0.0695.
Consider `C=CCOC(=O)[C@H]1[C@@H]2C(=O)O[C@@H](c3ccccc3)[C@@H](c3ccccc3)N2[C@@H](c2ccc(OCCOC(=O)[C@H]3C[C@H]4C(=O)N[C@@H](CCCC[N+](C)(C)C)C(=O)N4[C@H]3c3ccc(O)cc3)cc2)[C@]12C(=O)Nc1ccc(I)cc12`, for which the composite z-score was -0.763.
The result for `COC(=O)[C@@]1(Cc2ccc(OC)cc2)[C@@H]2C(=CC(=O)[C@H]2CC(=O)C(=O)N2CCCC2)CN1C(=O)c1ccccc1` reads 0.826; that for `C[C@H]1NC(=O)[C@@]23C(=O)N[C@@H](Cc4ccccc4)C2[C@H](C)[C@@]2(C)O[C@H]2C3/C=C/C/C=C\CNC(=O)[C@@H]2CCCN2C1=O` (stereo not given in full), -0.274.
The result for `O=C(OCc1ccccc1)C1=CCC2c3[nH]c4ccccc4c3C(=O)C1N2S(=O)(=O)c1ccccc1[N+](=O)[O-]` (stereo not given) reads 0.994.
The result for `COC(=O)[C@@]1(Cc2ccc(OC)cc2)[C@H]2c3cc(C(=O)N4CCCC4)n(Cc4ccc(C)c(F)c4F)c3C[C@H]2CN1C(=O)c1ccccc1` reads 1.05.
`C=CCOC(=O)[C@H]1[C@@H]2C(=O)O[C@@H](c3ccccc3)[C@@H](c3ccccc3)N2[C@@H](c2ccc(OCCOC(=O)[C@H]3C[C@H]4C(=O)N[C@@H](CCCCNC(C)=O)C(=O)N4[C@H]3c3cccc(OCCO)c3)cc2)[C@]12C(=O)Nc1ccccc12` yielded a composite z-score of -0.168.
Then `CC(C)c1ccc(NN2C(C(O)c3ccc(B(O)O)cc3)C=CC3C(=O)N(c4ccccc4)C(=O)C32)cc1` (stereo not given), with 0.958.
Consider `CCCC=C(CCC)[C@@H](NC(=O)c1cccs1)c1ccc(C(F)(F)F)cc1`, for which the composite z-score amounted to 0.868.
The result for `COc1ccc(C#Cc2ccc3c(c2)[C@]2(C(=O)N3)[C@H](C(=O)Nc3nc4ccccc4s3)[C@H]3C(=O)O[C@H](c4ccccc4)[C@H](c4ccccc4)N3[C@@H]2c2ccc(O)cc2)cc1` reads 0.835; that for `CCCCCCc1nc(-c2cc(C)c(OC)c(C)c2)cc2c1[Si](C(C)C)(C(C)C)OC2`, -0.623.
As for `COCCOC(=O)N1C(=O)[C@@]2(c3cc(C#Cc4ccc(OC)cc4)ccc31)[C@H](c1ccccc1OCCO)N1[C@H](c3ccccc3)[C@H](c3ccccc3)OC(=O)[C@H]1[C@@H]2C(=O)NC[C@H](O)c1ccccc1`, the composite z-score was -0.0206.
Then `COC(=O)C(CC#Cc1ccc2c(c1)[C@]1(C(=O)N2)[C@H](c2ccc(OCCO)cc2)N2[C@H](c3ccccc3)[C@H](c3ccccc3)OC(=O)[C@H]2[C@@H]1C(=O)N1CCc2cc(OC)c(OC)cc2C1)C(=O)OC`, with 0.863; and `COCCOC(=O)N1C(=O)[C@@]2(c3cc(C#CCC(C(=O)OC)C(=O)OC)ccc31)[C@H](c1ccccc1OCCO)N1[C@H](c3ccccc3)[C@H](c3ccccc3)OC(=O)[C@H]1[C@@H]2C(=O)N1CCN(c2ncccn2)CC1`, with 0.846.
The result for `O=C(c1ccccc1)N1C(=O)[C@]2(COC(c3ccc(OCCCO)cc3)=N2)Cc2ccccc21` reads 0.368; that for `COc1ccc([Si](C)(C)[C@@H]2[C@@H](CCO)O[C@]3(C(=O)N(Cc4ccc(N(C=O)c5ccccc5)cc4)c4ccccc43)[C@H]2C)cc1`, 0.842; that for `O=C1c2ccccc2[C@](Cc2ccccc2I)(C(=O)NCC(F)(F)F)[C@H](c2ccc(CO)cc2)N1Cc1ccccc1Cl`, 0.83.
The result for `COCCOC(=O)N1C(=O)[C@@]2(c3cc(C#CCCO)ccc31)[C@H](C(N)=O)[C@H]1C(=O)O[C@H](c3ccccc3)[C@H](c3ccccc3)N1[C@@H]2c1ccc(O)cc1` reads 0.205; that for `C=C(CCCC)/C(=C/C[C@@H](OC(=O)c1ccncc1)c1ccc(OCCO)cc1)c1cc(C(=O)OC)ccc1OC`, 0.445.
`C=CCN1C(=O)[C@]2(O[C@H](CCn3cc([C@H](O)c4ccccc4)nn3)[C@@H]([Si](C)(C)c3ccc(OC)cc3)[C@@H]2C)c2ccccc21` yielded a composite z-score of -0.0698.
Then `[N-]=[N+]=NCc1ccccc1[C@@H]1OC(c2ccc(OCCCO)cc2)=N[C@]1(Cc1ccccc1)C(=O)NCC(O)CO` (stereo not given in full), with 1.05; and `COc1cc2c(cc1OC)CN(C(=O)[C@H]1[C@@H]3C(=O)O[C@@H](c4ccccc4)[C@@H](c4ccccc4)N3[C@@H](c3ccc(O)cc3)[C@]13C(=O)Nc1ccc(C#CCCO)cc13)CC2`, with 0.184; and `C=CCNC(=O)[C@@H]1[C@H]2C(=O)O[C@H](c3ccccc3)[C@H](c3ccccc3)N2[C@H](c2ccccc2OCCO)[C@@]12C(=O)N(C(=O)OCCOC)c1ccccc12`, with 0.236.
The result for `CC1(C)[C@@H]2CC(C(O)C3C=CC4C(=O)N(c5ccccc5)C(=O)C4N3Nc3ccc([N+](=O)[O-])cc3)=C[C@H]1C2` (stereo not given in full) reads 0.973; that for `C=CCNC(=O)[C@H]1[C@@H]2C(=O)O[C@@H](c3ccccc3)[C@@H](c3ccccc3)N2[C@@H](c2ccccc2OCCO)[C@]12C(=O)Nc1ccc(C#CCC(C(=O)OC)C(=O)OC)cc12`, -0.195.
The result for `O=C1C2C=CC(C(O)c3cc(C(F)(F)F)cc(C(F)(F)F)c3)N(n3cnnc3)C2C(=O)N1Cc1ccccc1` (stereo not given) reads 0.184; that for `COc1cc(NN2C(C(O)c3ccco3)C=CC3C(=O)N(c4ccccc4)C(=O)C32)cc(OC)c1OC` (stereo not given), 0.877.
With `CN(C)CCCCCCNC(=O)[C@@H]1C[C@@H]2C(=O)N[C@@H](Cc3ccccc3)C(=O)N2[C@@H]1c1ccc(O)cc1`, the composite z-score is -0.0568.
Then `CC(C)NC(=O)[C@@]1(c2ccc([N+](=O)[O-])cc2)CC(=O)N(C2CCCCC2)[C@@H]1c1ccc(CO)cc1I`, with 0.0092; and `C=CC[C@]1(C(=O)NCc2ccccc2)N=C(c2ccc(OCCCO)cc2)O[C@H]1c1ccccc1N=[N+]=[N-]`, with 0.897.
